{"source": "a collection of fitness landscapes (doi:10.1126/science.1257360)", "parents": {"B1": {"name": "PhoQ; a variant is named by its letters at X, in order, P23837 (parent)", "chain": "MKKLLRLFFPLSLRVRFLLATAAVVLVLSLAYGMVALIGYSVSFDKTTFRLLRGESNLFYTLAKWENNKLHVELPENIDKQSPTMTLIYDENGQLLWAQRDVPWLMKMIQPDWLKSNGFHEIEADVNDTSLLLSGDHSIQQQLQEVREDDDDAEMTHSVAVNVYPATSRMPKLTIVVVDTIPVELKSSYMVWSWFIYVLSANLLLVIPLLWVAAWWSLRPIEALAKEVRELEEHNRELLNPATTRELTSLVRNLNRLLKSERERYDKYRTTLTDLTHSLKTPLXXLQXXLRSLRSEKMSVSDAEPVMLEQISRISQQIGYYLHRASMRGGTLLSRELHPVAPLLDNLTSALNKVYQRKGVNISLDISPEISFVGEQNDFVEVMGNVLDNACKYCLEFVEISARQTDEHLYIVVEDDGPGIPLSKREVIFDRGQRVDTLRPGQGVGLAVAREITEQYEGKIVAGESMLGGARMEVIFGRQHSAPKDE"}}, "note": "In all, about 140,000 sequences were measured (“enrichment ratio after two sorts for PhoP signalling”: median about 0, highest 2% from about 11 on). Many of the other results were omitted from the sample, so the highest values are more common in it than they were."}
{"variants_of": "B1", "experiment": "enrichment ratio after two sorts for PhoP signalling (ratio (wild type AVST 3.29)); higher = more functional", "conditions": "with PhoP (E. coli)"}
{"variant": "LMQH", "enrichment ratio": "≤ 0.25"}
{"variant": "KFYQ", "enrichment ratio": "≤ 0.25"}
{"variant": "CSGS", "enrichment ratio": "≤ 0.25"}
{"variant": "WWST", "enrichment ratio": "≤ 0.25"}
{"variant": "FRNI", "enrichment ratio": "≤ 0.25"}
{"variant": "PVQV", "enrichment ratio": "≤ 0.25"}
{"variant": "TVQN", "enrichment ratio": 12.1}
{"variant": "TVQV", "enrichment ratio": 12.7}
{"variant": "TVQK", "enrichment ratio": 15.5}
{"variant": "NVQK", "enrichment ratio": "≤ 0.25"}
{"variant": "SPQQ", "enrichment ratio": "≤ 0.25"}
{"variant": "SPQV", "enrichment ratio": "≤ 0.25"}
{"variant": "PVQQ", "enrichment ratio": "≤ 0.25"}
{"variant": "SPQN", "enrichment ratio": "≤ 0.25"}
{"variant": "TVEN", "enrichment ratio": "≤ 0.25"}
{"variant": "TVQQ", "enrichment ratio": 12.6}
{"variant": "FVQK", "enrichment ratio": "≤ 0.25"}
{"variant": "DRLY", "enrichment ratio": "≤ 0.25"}
{"variant": "RFEM", "enrichment ratio": "≤ 0.25"}
{"variant": "RQMN", "enrichment ratio": "≤ 0.25"}
{"variant": "HNHV", "enrichment ratio": "≤ 0.25"}
{"variant": "THPW", "enrichment ratio": "≤ 0.25"}
{"variant": "LWEP", "enrichment ratio": "≤ 0.25"}
{"variant": "VYIW", "enrichment ratio": "≤ 0.25"}
{"variant": "GCNG", "enrichment ratio": "≤ 0.25"}
{"variant": "ANDM", "enrichment ratio": "≤ 0.25"}
{"variant": "ANGH", "enrichment ratio": 11.6}
{"variant": "ANGD", "enrichment ratio": "≤ 0.25"}
{"variant": "ANVM", "enrichment ratio": 14.9}
{"variant": "ARVA", "enrichment ratio": "≤ 0.25"}
{"variant": "ANGM", "enrichment ratio": 21.9}
{"variant": "AHGH", "enrichment ratio": "≤ 0.25"}
{"variant": "ANDS", "enrichment ratio": "≤ 0.25"}
{"variant": "ARGM", "enrichment ratio": "≤ 0.25"}
{"variant": "ANGR", "enrichment ratio": "≤ 0.25"}
{"variant": "ARVM", "enrichment ratio": 14.7}
{"variant": "ANGP", "enrichment ratio": "≤ 0.25"}
{"variant": "SWFD", "enrichment ratio": "≤ 0.25"}
{"variant": "HSAA", "enrichment ratio": "≤ 0.25"}
{"variant": "FPVD", "enrichment ratio": "≤ 0.25"}
{"variant": "VQYV", "enrichment ratio": "≤ 0.25"}
{"variant": "DVLV", "enrichment ratio": "≤ 0.25"}
{"variant": "PCEH", "enrichment ratio": "≤ 0.25"}
{"variant": "WFYE", "enrichment ratio": "≤ 0.25"}
{"variant": "LTRP", "enrichment ratio": "≤ 0.25"}
{"variant": "YRLF", "enrichment ratio": "≤ 0.25"}
{"variant": "ANNM", "enrichment ratio": 12.9}
{"variant": "ANPM", "enrichment ratio": "≤ 0.25"}
{"variant": "ANCK", "enrichment ratio": 6.46}
{"variant": "RPWW", "enrichment ratio": "≤ 0.25"}
{"variant": "HFCW", "enrichment ratio": "≤ 0.25"}
{"variant": "QNHV", "enrichment ratio": "≤ 0.25"}
{"variant": "QNGM", "enrichment ratio": 16}
{"variant": "QNYM", "enrichment ratio": "≤ 0.25"}
{"variant": "QNGV", "enrichment ratio": 22.1}
{"variant": "QNGD", "enrichment ratio": "≤ 0.25"}
{"variant": "QRGV", "enrichment ratio": "≤ 0.25"}
{"variant": "EKNQ", "enrichment ratio": "≤ 0.25"}
{"variant": "NNYE", "enrichment ratio": "≤ 0.25"}
{"variant": "HMKK", "enrichment ratio": "≤ 0.25"}
{"variant": "DNAG", "enrichment ratio": "≤ 0.25"}
{"variant": "FMVV", "enrichment ratio": "≤ 0.25"}
{"variant": "MREV", "enrichment ratio": "≤ 0.25"}
{"variant": "HMSI", "enrichment ratio": "≤ 0.25"}
{"variant": "QCTL", "enrichment ratio": "≤ 0.25"}
{"variant": "VHCQ", "enrichment ratio": "≤ 0.25"}
{"variant": "THCQ", "enrichment ratio": 14.3}
{"variant": "SHCI", "enrichment ratio": 6.63}
{"variant": "YHCQ", "enrichment ratio": "≤ 0.25"}
{"variant": "SHCQ", "enrichment ratio": 21.1}
{"variant": "SHCA", "enrichment ratio": 2.47}
{"variant": "PQRE", "enrichment ratio": "≤ 0.25"}
{"variant": "TLYI", "enrichment ratio": 0.826}
{"variant": "RITC", "enrichment ratio": "≤ 0.25"}
{"variant": "RFYH", "enrichment ratio": "≤ 0.25"}
{"variant": "FWFN", "enrichment ratio": "≤ 0.25"}
{"variant": "ERAC", "enrichment ratio": "≤ 0.25"}
{"variant": "SKAL", "enrichment ratio": 12.2}
{"variant": "SQAL", "enrichment ratio": 7.54}
{"variant": "SIAL", "enrichment ratio": 15.1}
{"variant": "SRAL", "enrichment ratio": "≤ 0.25"}
{"variant": "SPAL", "enrichment ratio": "≤ 0.25"}
{"variant": "SKNL", "enrichment ratio": "≤ 0.25"}
{"variant": "SKRL", "enrichment ratio": "≤ 0.25"}
{"variant": "SNAL", "enrichment ratio": 12.1}
{"variant": "RIAL", "enrichment ratio": "≤ 0.25"}
{"variant": "SAAL", "enrichment ratio": 12.8}
{"variant": "SFAL", "enrichment ratio": "≤ 0.25"}
{"variant": "KYAL", "enrichment ratio": "≤ 0.25"}
{"variant": "ETHL", "enrichment ratio": "≤ 0.25"}
{"variant": "VYRH", "enrichment ratio": "≤ 0.25"}
{"variant": "PVYN", "enrichment ratio": "≤ 0.25"}
{"variant": "RLWM", "enrichment ratio": "≤ 0.25"}
{"variant": "LPNQ", "enrichment ratio": "≤ 0.25"}
{"variant": "YSKE", "enrichment ratio": "≤ 0.25"}
{"variant": "NNAF", "enrichment ratio": "≤ 0.25"}
{"variant": "TTGS", "enrichment ratio": 8.05}
{"variant": "WDHH", "enrichment ratio": "≤ 0.25"}
{"variant": "GVIH", "enrichment ratio": "≤ 0.25"}
{"variant": "QAPP", "enrichment ratio": "≤ 0.25"}
{"variant": "NIAL", "enrichment ratio": 1.57}
{"variant": "STAL", "enrichment ratio": 11.5}
{"variant": "SSAL", "enrichment ratio": 12.2}
{"variant": "WIAL", "enrichment ratio": "≤ 0.25"}
{"variant": "NSAL", "enrichment ratio": "≤ 0.25"}
{"variant": "YTAL", "enrichment ratio": "≤ 0.25"}
{"variant": "SLAL", "enrichment ratio": 10.6}
{"variant": "TTAL", "enrichment ratio": 18.4}
{"variant": "MTAL", "enrichment ratio": 5.98}
{"variant": "ITAL", "enrichment ratio": 0.733}
{"variant": "TIAL", "enrichment ratio": 12.9}
{"variant": "QEAL", "enrichment ratio": "≤ 0.25"}
{"variant": "YSQQ", "enrichment ratio": "≤ 0.25"}
{"variant": "PRCN", "enrichment ratio": "≤ 0.25"}
{"variant": "RSCH", "enrichment ratio": "≤ 0.25"}
{"variant": "DCRN", "enrichment ratio": "≤ 0.25"}
{"variant": "MFPC", "enrichment ratio": "≤ 0.25"}
{"variant": "YLTE", "enrichment ratio": "≤ 0.25"}
{"variant": "NVTL", "enrichment ratio": "≤ 0.25"}
{"variant": "TSTL", "enrichment ratio": 20.7}
{"variant": "MMTL", "enrichment ratio": 13.2}
{"variant": "METL", "enrichment ratio": 3.99}
{"variant": "MATL", "enrichment ratio": 7.59}
{"variant": "WITL", "enrichment ratio": 0.966}
{"variant": "FVLT", "enrichment ratio": "≤ 0.25"}
{"variant": "WYAY", "enrichment ratio": "≤ 0.25"}
{"variant": "KNFK", "enrichment ratio": "≤ 0.25"}
{"variant": "MYGA", "enrichment ratio": "≤ 0.25"}
{"variant": "GWFA", "enrichment ratio": "≤ 0.25"}
{"variant": "RSRM", "enrichment ratio": "≤ 0.25"}
{"variant": "GCLA", "enrichment ratio": 6.8}
{"variant": "GCLT", "enrichment ratio": 6.49}
{"variant": "KCLN", "enrichment ratio": "≤ 0.25"}
{"variant": "GCNL", "enrichment ratio": "≤ 0.25"}
{"variant": "GCLS", "enrichment ratio": 19.3}
{"variant": "GCLN", "enrichment ratio": 11.5}
{"variant": "VRSC", "enrichment ratio": "≤ 0.25"}
{"variant": "YKWM", "enrichment ratio": "≤ 0.25"}
{"variant": "NGSC", "enrichment ratio": "≤ 0.25"}
{"variant": "GGSC", "enrichment ratio": 9.93}
{"variant": "TGSC", "enrichment ratio": 20.2}
{"variant": "FFSC", "enrichment ratio": "≤ 0.25"}
{"variant": "QGSC", "enrichment ratio": 12}
{"variant": "FVSC", "enrichment ratio": "≤ 0.25"}
{"variant": "FEYD", "enrichment ratio": "≤ 0.25"}
{"variant": "FCVK", "enrichment ratio": "≤ 0.25"}
{"variant": "ESKA", "enrichment ratio": "≤ 0.25"}
{"variant": "NEVN", "enrichment ratio": "≤ 0.25"}
{"variant": "VAFL", "enrichment ratio": 3.05}
{"variant": "WLWC", "enrichment ratio": "≤ 0.25"}
{"variant": "QCDS", "enrichment ratio": "≤ 0.25"}
{"variant": "QCNL", "enrichment ratio": "≤ 0.25"}
{"variant": "QCGD", "enrichment ratio": "≤ 0.25"}
{"variant": "GGWL", "enrichment ratio": "≤ 0.25"}
{"variant": "QCWI", "enrichment ratio": 37.7}
{"variant": "QCWL", "enrichment ratio": 13.1}
{"variant": "VIGT", "enrichment ratio": "≤ 0.25"}
{"variant": "IMSW", "enrichment ratio": "≤ 0.25"}
{"variant": "VELA", "enrichment ratio": "≤ 0.25"}
{"variant": "VRWG", "enrichment ratio": "≤ 0.25"}
{"variant": "VEWH", "enrichment ratio": 13.7}
{"variant": "VEWS", "enrichment ratio": 2.49}
{"variant": "VLWH", "enrichment ratio": "≤ 0.25"}
{"variant": "VEWI", "enrichment ratio": 12.2}
{"variant": "VEWG", "enrichment ratio": 18.1}
{"variant": "VLWG", "enrichment ratio": "≤ 0.25"}
{"variant": "VRWH", "enrichment ratio": "≤ 0.25"}
{"variant": "PTWI", "enrichment ratio": "≤ 0.25"}
{"variant": "FAIR", "enrichment ratio": "≤ 0.25"}
{"variant": "IVHI", "enrichment ratio": "≤ 0.25"}
{"variant": "MQLF", "enrichment ratio": 2.66}
{"variant": "IWYQ", "enrichment ratio": "≤ 0.25"}
{"variant": "ATSW", "enrichment ratio": 1.32}
{"variant": "HLTG", "enrichment ratio": 1.04}
{"variant": "SWLG", "enrichment ratio": "≤ 0.25"}
{"variant": "SPLG", "enrichment ratio": "≤ 0.25"}
{"variant": "KCLG", "enrichment ratio": "≤ 0.25"}
{"variant": "PTLG", "enrichment ratio": "≤ 0.25"}
{"variant": "SCLG", "enrichment ratio": 12.6}
{"variant": "PWLG", "enrichment ratio": "≤ 0.25"}
{"variant": "NALG", "enrichment ratio": 0.397}
{"variant": "STLG", "enrichment ratio": 14.5}
{"variant": "KALG", "enrichment ratio": "≤ 0.25"}
{"variant": "QCLG", "enrichment ratio": 2.4}
{"variant": "SALG", "enrichment ratio": 15.9}
{"variant": "GCLG", "enrichment ratio": 14.9}
{"variant": "WEVH", "enrichment ratio": "≤ 0.25"}
{"variant": "HANP", "enrichment ratio": "≤ 0.25"}
{"variant": "NMEQ", "enrichment ratio": "≤ 0.25"}
{"variant": "ILFS", "enrichment ratio": "≤ 0.25"}
{"variant": "QRWI", "enrichment ratio": "≤ 0.25"}
{"variant": "ISPF", "enrichment ratio": "≤ 0.25"}
{"variant": "CVQT", "enrichment ratio": "≤ 0.25"}
{"variant": "KQLG", "enrichment ratio": "≤ 0.25"}
{"variant": "TQLG", "enrichment ratio": 16.7}
{"variant": "SQLG", "enrichment ratio": 19.1}
{"variant": "SYLG", "enrichment ratio": 9.61}
{"variant": "EQLG", "enrichment ratio": "≤ 0.25"}
{"variant": "TGLG", "enrichment ratio": 10.1}
{"variant": "WQLG", "enrichment ratio": "≤ 0.25"}
{"variant": "FDLG", "enrichment ratio": "≤ 0.25"}
{"variant": "SGLG", "enrichment ratio": 15.5}
{"variant": "FQLG", "enrichment ratio": 16.7}
{"variant": "DPLG", "enrichment ratio": "≤ 0.25"}
{"variant": "NGLG", "enrichment ratio": "≤ 0.25"}
